Compound activity deposited in PubChem BioAssay by National Center for Advancing Translational Sciences (NCATS).
Only some compounds are listed: those with a hit (about 9.3% of all), similar ones and a draw of the others.
Sm TGR inh: inhibitors of Schistosoma mansoni thioredoxin glutathione reductase | Q962Y6 | purified TGR, DTNB reduction, TNB absorbance 405 nm | 360,000 tested, 3% active | Potency, µM (highest dose often 114 µM), without a hit: top-dose activity change, negative = inhibition, usual class: inhibitors | AID 485364; further: potency means the concentration at half of the fitted maximal effect; nearly all actives have a fitted effect of over 60% in size
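TGR 20 nM + NADPH 100 uM (dispensed conc.), cpd preinc 15 min RT; start with NADPH (500 uM addition) then DTNB (15 mM addition). Kinetic TNB absorbance, 405 nm filter. Four-parameter Hill fit across titration.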
HCMV inh: human cytomegalovirus inhibition. HFF cells, HCMV-luciferase reporter, 72 h; active compounds read low. activity change, negative = inhibition, % at 57.5 µM. 410,000 tested, 4.5% active. AID 1259415; in the data active means activity change below about -60%; inconclusive means no clear call, values can overlap the other calls; inactive means above about -39%
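Steps: HFFs plated, 16 h 37C; compounds added; HCMV-luciferase added to MOI 1 PFU/cell; 72 h 37C; OneGlo reagent, 5 min room temperature; luminescence read, normalized to controls.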
VACV Venus inh: vaccinia inhibition (Venus reporter). Vaccinia virus Venus reporter expression, fluorescence. Potency, µM (highest dose often 36.5 µM), for the others: at the highest dose activity change, negative = inhibition, actives largely listed as inhibitors. 330,000 tested, 0.46% active. AID 720580; calls by dose curve; tested in A549 cells; further: potency means the concentration at half of the fitted maximal effect; nearly all actives have a fitted effect of over 30% in size
VACV mCherry inh: inhibitors of vaccinia virus infection (mCherry reporter signal) | Vaccinia virus mCherry reporter infection, fluorescence | Potency, µM (doses to about 36.5 µM), for inactives: top-dose activity change, negative = inhibition, actives largely listed as inhibitors | 310,000 tested, 0.63% active; calls by dose curve; tested in A549 cells; further: potency means the concentration at half of the fitted maximal effect; nearly all actives have a fitted effect of over 35% in size
HCV inh: blocks hepatitis C virus; Huh7.5.1 HCVcc-Cre infection, luciferase reporter, 44 h; Potency, µM (highest dose often 41.8 µM), for the others: top-dose activity change, negative = inhibition, actives largely listed as inhibitors; 340,000 tested, 3.4% active; further: potency means the concentration at half of the fitted maximal effect
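A cell-based infection assay in which seeded cells (1,000 per well) receive test compound after 4 h, are inoculated with HCVcc-Cre at approximately 0.5 moi, and are incubated 44 h before luminescence detection.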
FMDV antiviral: foot and mouth disease virus antiviral activity; FMDV antiviral cell-based qHTS; Potency, µM (top dose mostly 57.9 µM), for inactives: at the top dose activity change, negative = inhibition, hits mostly inhibitors; AID 1159524; 410,000 tested, 1.2% active; calls by dose curve; tested in HEK293T cells; further: read-out not given here; potency means the concentration at half of the fitted maximal effect; nearly all actives have a fitted effect of over 45% in size
* = called active by the depositor; i = inactive; u = inconclusive; x = no result shown; [ ] = remark or other dose. Unless noted, the call rests on the fitted dose curve; in most records, active means well fitted curve in the direction sought with a large enough effect; inconclusive means small, poorly fitted or top-dose-only effect, or another doubt; inactive means no such curve, though single readings can be large; an effect the other way counts as inactive or inconclusive. On the % scale 0 is the no-effect control and ±100 the full control effect.

SMILES | Sm TGR inh | HCMV inh | VACV Venus inh | VACV mCherry inh | HCV inh | FMDV antiviral
S=c1nc[nH]c2c1ncn2-c1ccccc1 | x | -4 | -5% | i | 7% | 7%
C=CCc1cccc(Cl)c1OCCCNC1CCCC1 | 2% | 35 | x | x | 10µM* | -21%
CC1CCN(CCc2nc3cc(NC(=O)COc4ccc(Cl)cc4)ccc3n2C)CC1 | 3% | u | -4%[7.34 µM] | -13%[7.34 µM] | 11µM* | -22%
Clc1ccc(OCc2nnc(SCc3nc4ccccc4[nH]3)n2Cc2ccco2)cc1 | u | -80* | x | x | 10µM* | u
N#Cc1c(-c2ccco2)cc(-c2ccccn2)nc1N | 10µM* | 64 | -14% | x | u | -11%
CCOc1ccccc1CNC(=O)C1CCCN(c2nnc(C)c3c(C)n(-c4ccccc4)nc23)C1 (stereo not given) | -1% | -107* | u | u | u | 5%
N=C1c2ccccc2CN1NC(=O)CC12CC3CC(CC(C3)C1)C2 | -3% | 54 | -20% | i | -15% | -5%
OCCC1CN(Cc2ccc3c(c2)CCO3)CCN1C1CCCC1 (stereo not given) | x | -74* | 11% | -32% | -10% | -7%
COc1cc(CN2CCN(Cc3ccc(SC)cc3)CC2)cc(OC)c1O | 10µM* | 9 | -1% | -27% | u | u
N=C(N)SCCc1cnc[nH]1 | -16% | -14 | -11% | -12% | -19% | -2%
CCn1c(NCc2cc(Br)ccc2NS(=O)(=O)c2ccc(C)cc2)nc2ccccc21 | 4% | -12 | -24% | x | 10µM* | 3%
O=C(c1cccc(S(=O)(=O)N2CCc3ccccc32)c1)N1CCN(c2ccccc2)CC1 | 40µM* | u | -10% | -25% | 10µM* | -12%
CCOc1cc(/C=C2\SC(=N)N(c3nonc3N)C2=O)ccc1OCC(N)=O | 7% | -2 | -1% | -6% | u | -16%
COc1ccc(-c2c(C)oc3ccc(C)cc23)cc1 | 16% | -40 | x | x | 8% | -8%
COC(=O)N/N=C/c1cc(C)n(-c2ccccc2)c1C | -18% | 35 | x | x | -1% | 55%
CN(C(=O)COC(=O)c1ccc2c(c1)NC(=O)CS2)C1CCS(=O)(=O)C1 (stereo not given) | 3% | 4 | x | x | 5% | 63%
O=C(NCC1CCCO1)c1ccccc1S(=O)(=O)c1ccc([N+](=O)[O-])cc1 (stereo not given) | -17% | -31 | -7% | -11% | 6% | 1%
Oc1cc(Cc2ccccc2)cnc1CN1CCCCC1 | u | -3 | -11% | i | -3% | -9%
ClCCN(CCCl)c1ccc(C=Nc2ccncc2)cc1 | x | x | 5% | -21% | x | x
COC(=O)C1=C(c2ccc(OCc3ccccc3)cc2)C[C@@H]2CC[C@H]1N2C(=O)NCc1ccccc1 | 2% | -17 | -23% | u | 10µM* | u
COc1ccc(N2CCN(c3ccc(-c4nc(-c5ccccc5C)no4)cc3[N+](=O)[O-])CC2)cc1 | -4% | 4 | -12% | -9% | x | -13%
CC1(C)c2ccccc2N2CC(=O)N[C@@]21/C=C/C=C/c1ccccc1 | -1% | -66* | -16% | -23% | -19% | -28%
O=C(Nc1ccncc1)c1cccc(S(=O)(=O)N2CCc3ccccc32)c1 | 2% | -77* | -19% | -28% | 8.9µM* | u
O=C(NCC1CCCO1)c1cc2ccccc2nc1Cl (stereo not given) | 7% | -70* | x | x | 16% | 15%
Cc1ccc(-n2c(C)cc(C(=O)CSc3nnnn3C)c2C)cc1 | -34% | -1 | x | x | u | -5%
CCSc1nc(N2CCOCC2)c2c(c1C#N)CC(C)(C)N(C)C2 | -21% | 46 | -9% | x | -4% | -24%
CCC(C)[C@H](NC(=O)c1cc2cc(Cl)ccc2n1C)C(=O)N1CCC(C(=O)O)CC1 (stereo not given in full) | -14% | -68* | -10% | i | 2% | -6%
CC1CCC/C=C/C(=O)c2c(O)cc(O)cc2CC(=O)O1 (stereo not given) | 7.9µM* | -105* | u | 7.1µM* | -36% | 32µM*
